Reference: PubChem BioAssay (EPA / NIEHS)
Several values for one entry are separate records, joined by “and”; a condition that tells them apart may be missing. Equal values may be shown once. Results filed as inconclusive are left out. A structure can be active in one record and inactive in another. Activity calls are given as the source filed them. The calls were made as follows, unless noted: active = hit-call score of the fitted dose curve at least 0.9, where 1 is the maximum; inconclusive = response in the unintended direction; inactive = score below 0.9.

Tests used:
[1] = system: Sodium/Iodide Symporter (NIS), SLC5A5 (gene 6528); assay: CPHEA_Stoker_NIS_Inhibition_RAIU: CPHEA's Radioactive Iodide Uptake (RAIU) Assay for Sodium/Iodide Symporter (NIS) Inhibition, Stoker and Laws Labs (AID 2283841)
Procedure, shortened: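 HEK293T cells stably expressing human NIS (hNIS-HEK293T-EPA) were exposed to test chemicals at 0.001–100uM (0.5% final DMSO) with 125I at a final 329pM in HBSS/10mM HEPES pH 7.4. After 2 hours at room temperature and ice-cold washes, intracellular 125I was counted as CPM and normalized to DMSO wells.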

[2] = CPHEA_Stoker_NIS_Cytotoxicity: Cytotoxicity Assessment for CPHEA's Radioactive Iodide Uptake (RAIU) Assay for Sodium/Iodide Symporter (NIS) Inhibition, Stoker and Laws Labs (AID 2283897);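 as to AC50: active means loss of ATP signal versus DMSO meaning cytotoxicity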
Procedure, shortened: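 hNIS-HEK293T-EPA human kidney cells were exposed for 2 hours at room temperature to test chemicals (0.001–100uM, 0.5% final DMSO) in HEPES-buffered HBSS, pH 7.4. Viability was read as ATP content by luciferase bioluminescence, loss of signal versus DMSO.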

[3] = system: zebrafish Peroxisome Proliferator-activated Receptor gamma (PPARg), gene 557037; assay: ATG_zfPPARg_XSP2: Attagene TRANS-FACTORIAL Multi-Species (XSP2) HepG2 Assay for zebrafish Peroxisome Proliferator-activated Receptor gamma (PPARg) (AID 2283833);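 also: actives increase reporter signal over DMSO so AC50 reflects activation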
Procedure, shortened: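 HepG2, transient MRTU transfection, 24 h compound; zfPPARg-GAL4 reporter mRNA by RT-PCR + capillary electrophoresis; gain-of-signal vs DMSO.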

[4] = system: turtle Thyroid Hormone Receptor, alpha (TRa), gene 101949057; assay: ATG_trTRa_XSP2: Attagene TRANS-FACTORIAL Multi-Species (XSP1) HepG2 Assay for turtle Thyroid Hormone Receptor, alpha (TRa) (AID 2283834);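 also: hits raise reporter mRNA over the DMSO baseline so AC50 marks activators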
Procedure, shortened: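 Multiplexed TRANS reporter assay; HepG2 carrying NR-Gal4 constructs treated 24 h. mRNA of the GAL4-UAS reporter quantified via labelled RT-PCR fragments on a genetic analyzer, vs DMSO negative control.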

[5] = biological target: human Thyroid hormone Receptor alpha (TRa), THRA (gene 7067) (UniProt P10827); assay: ATG_hTRa_XSP2: Attagene TRANS-FACTORIAL Multi-Species (XSP2) HepG2 Assay for human Thyroid hormone Receptor alpha (TRa) (AID 2283838)
Procedure, shortened: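 HepG2 cells transiently transfected with multiplexed GAL4-UAS reporter units and exogenous NR-GAL4 chimeras; 24 h chemical exposure with 3 nM 6-alpha-fluorotestosterone and 1.5 nM norgestrel present. Reporter mRNA measured by RT-PCR, FAM labelling, HpaI digestion, capillary electrophoresis; gain-of-signal versus DMSO.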

[6] = biological target: frog Thyroid hormone Receptor alpha (TRa), thra-a (gene 397942) (UniProt P15204); assay: ATG_frTRa_XSP2: Attagene TRANS-FACTORIAL Multi-Species (XSP2) HepG2 Assay for frog Thyroid hormone Receptor alpha (TRa) (AID 2283839);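 as to AC50: AC50 reflects induction of frog TRa-driven reporter mRNA above DMSO baseline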
Procedure, shortened: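 Chimeric frog TRα-GAL4 activity in human liver cells measures reporter transcript induction 24 h post-dose. Detection uses RT-PCR, HpaI-digested labelled products and fluorescence capillary electrophoresis; DMSO serves as negative control.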

[7] = biological target: human Thyroid hormone Receptor beta (TRb), THRB (gene 7068) (UniProt P10828); assay: ATG_hTRb_XSP2: Attagene TRANS-FACTORIAL Multi-Species (XSP2) HepG2 Assay for human Thyroid hormone Receptor beta (TRb) (AID 2283840);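 also: actives raise reporter mRNA so potency reflects agonist-like gain of signal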
Procedure, shortened: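 Gain-of-signal reporter transcription, referenced to DMSO, was measured in transiently transfected HepG2 after 24 h exposure; labeled RT-PCR products were resolved by capillary electrophoresis. Assay medium included 3 nM 6-alpha-fluorotestosterone and 1.5 nM norgestrel.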

[8] = biological target: zebrafish Thyroid Hormone Receptor alpha (TRa), thraa (gene 30670) (UniProt Q98867); assay: ATG_zfTRa_XSP2: Attagene TRANS-FACTORIAL Multi-Species (XSP1) HepG2 Assay for zebrafish Thyroid Hormone Receptor alpha (TRa) (AID 2283832);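 also: actives raise zebrafish TRa-Gal4 reporter transcript above DMSO baseline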
Procedure, shortened: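 HepG2 cells transiently transfected with multiplexed GAL4-UAS reporter units expressing chimeric NR-Gal4 proteins; 24 h after dosing, reporter mRNA measured by RT-PCR, FAM labelling, HpaI digestion and capillary electrophoresis; gain of signal versus DMSO baseline.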

[9] = ATG_M_61_XSP2: Attagene TRANS-FACTORIAL Multi-Species (XSP2) HepG2 Assay for M61 Transcription Factor (Internal Marker) (AID 2283835; active = hit-call score of the fitted dose curve at least 0.9, where 1 is the maximum; inactive = score below 0.9;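 also: reporter mRNA of an internal background marker read by RT-PCR and capillary electrophoresis; active means a rise in signal above the DMSO baseline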)
Procedure, shortened: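 First, HepG2 cells are transfected with reporter units under GAL4-UAS control. Next, chemicals are applied for 24 h. Then total RNA is reverse-transcribed, amplified, fluorescently labelled and sized by capillary electrophoresis, with gain of signal scored against DMSO.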

[10] = biological target: zebrafish Thyroid Hormone Receptor beta (TRb), thrb (gene 30607) (UniProt Q9PVE4); assay: ATG_zfTRb_XSP2: Attagene TRANS-FACTORIAL Multi-Species (XSP1) HepG2 Assay for zebrafish Thyroid Hormone Receptor beta (TRb) (AID 2283836)
Procedure, shortened: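 HepG2 cells transiently transfected with multiplexed GAL4-UAS reporter units expressing chimeric NR-Gal4 proteins; read 24 h after dosing. Reporter mRNA quantified by RT-PCR, 6-FAM labelling, HpaI digest and capillary electrophoresis; gain of signal fitted relative to DMSO.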

[11] = CEETOX_H295R_11DCORT_noMTC: CeeTox H295R High-throughput Steroidogenesis Assay for 11-Deoxycortisol (11DCORT), maximum tolerated concentration (MTC) filtered results only (AID 2283911; active = hit-call score of the fitted dose curve at least 0.9, where 1 is the maximum; inactive = score below 0.9); conditions: actives raise or lower the signal
Procedure, shortened: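 Forskolin-primed (10 uM, 48 h) H295R adrenal cells are dosed for 48 h at 0.1% DMSO; medium 11-deoxycortisol is quantified by LC-MS/MS against a 7-point standard curve, with activity fitted in both directions versus DMSO.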

[12] = CEETOX_H295R_OHPREG_noMTC: CeeTox H295R High-throughput Steroidogenesis Assay for OH-Pregnenolone (OHPREG), maximum tolerated concentration (MTC) filtered results only (AID 2283912; active = hit-call score of the fitted dose curve at least 0.9, where 1 is the maximum; inactive = score below 0.9); conditions: actives raise or lower the signal
Procedure, shortened: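 Steroidogenesis in H295R cells (OECD 456, modified): after 48 h forskolin priming and 48 h chemical treatment, secreted 17alpha-hydroxypregnenolone is measured by HPLC-MS/MS. Activity is fitted in both directions against DMSO; concentrations are not filtered by MTT-based MTC.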

[13] = CEETOX_H295R_OHPROG_noMTC: CeeTox H295R High-throughput Steroidogenesis Assay for OH-Progesterone (OHPROG), maximum tolerated concentration (MTC) filtered results only (AID 2283914; active = hit-call score of the fitted dose curve at least 0.9, where 1 is the maximum; inactive = score below 0.9); conditions: actives raise or lower the signal
Procedure, shortened: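 Forskolin 10 uM, 48 h prestim → test cmpd in DMSO (0.1% final), 48 h → medium MTBE extraction → LC-MS/MS quant of 17alpha-OH-progesterone. Bidirectional fit vs DMSO; no MTT-based MTC filtering.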

[14] = CEETOX_H295R_CORTISOL_noMTC: CeeTox H295R High-throughput Steroidogenesis Assay for Cortisol, maximum tolerated concentration (MTC) filtered results only (AID 2283916; active = hit-call score of the fitted dose curve at least 0.9, where 1 is the maximum; inactive = score below 0.9); conditions: actives raise or lower the signal
Procedure, shortened: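 Cortisol secretion measured by LC-MS/MS after 48 h chemical treatment (final 0.1% DMSO) of forskolin-primed (10 uM, 48 h) H295R cells; gain or loss fitted relative to DMSO, without maximum-tolerated-concentration filtering.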

[15] = CEETOX_H295R_CORTIC_noMTC: CeeTox H295R High-throughput Steroidogenesis Assay for Corticosterone (CORTIC), maximum tolerated concentration (MTC) filtered results only (AID 2283917; active = hit-call score of the fitted dose curve at least 0.9, where 1 is the maximum; inactive = score below 0.9); conditions: actives raise or lower the signal
Procedure, shortened: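 Following OECD 456 with minor changes, H295R cultures received 10 uM forskolin for 48 h, then test chemical at 0.1% DMSO for 48 h. Media steroids were extracted and measured by LC-MS/MS.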

[16] = CEETOX_H295R_DOC_noMTC: CeeTox H295R High-throughput Steroidogenesis Assay for DOC, maximum tolerated concentration (MTC) filtered results only (AID 2283918; active = hit-call score of the fitted dose curve at least 0.9, where 1 is the maximum; inactive = score below 0.9); conditions: actives raise or lower the signal
Procedure, shortened: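 11-Deoxycorticosterone secreted by human adrenal H295R cells quantified by HPLC-MS/MS after 48 h chemical exposure (0.1% DMSO), following 48 h 10 uM forskolin prestimulation. Concentrations not filtered by MTT-derived MTC; bidirectional fitting.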

[17] = CEETOX_H295R_ESTRADIOL_noMTC: CeeTox H295R High-throughput Steroidogenesis Assay for Estradiol, maximum tolerated concentration (MTC) filtered results only (AID 2283919; active = hit-call score of the fitted dose curve at least 0.9, where 1 is the maximum; inactive = score below 0.9); conditions: actives raise or lower the signal
Procedure, shortened: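 H295R human adrenal cells pre-stimulated 48 h with 10 uM forskolin, then exposed 48 h to chemical (0.1% DMSO final). Estradiol in medium measured by HPLC-MS/MS after MTBE extraction and dansyl derivatization; bidirectional fit versus DMSO, concentrations not MTT-filtered.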

[18] = CEETOX_H295R_PROG_noMTC: CeeTox H295R High-throughput Steroidogenesis Assay for Progesterone (PROG), maximum tolerated concentration (MTC) filtered results only (AID 2283920; active = hit-call score of the fitted dose curve at least 0.9, where 1 is the maximum; inactive = score below 0.9); conditions: actives raise or lower the signal
Procedure, shortened: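 H295R cells; forskolin 10 uM x 48 h prestim; test cpd 48 h, 0.1% DMSO final; media progesterone via LC-MS/MS; bidirectional fit vs DMSO; no MTT-based MTC filter applied.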

[19] = CEETOX_H295R_ESTRONE_noMTC: CeeTox H295R High-throughput Steroidogenesis Assay for Estrone, maximum tolerated concentration (MTC) filtered results only (AID 2283921; active = hit-call score of the fitted dose curve at least 0.9, where 1 is the maximum; inactive = score below 0.9); conditions: actives raise or lower the signal
Procedure, shortened: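 H295R cells prestimulated 48 h with 10 uM forskolin, then exposed 48 h to chemical in 0.1% DMSO; medium estrone measured by HPLC-MS/MS after MTBE extraction and dansyl derivatization, fitted bidirectionally versus DMSO without MTT-based MTC filtering.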

Chain of human Thyroid hormone Receptor beta (TRb), THRB (gene 7068) (P10828 whole entry, looked up): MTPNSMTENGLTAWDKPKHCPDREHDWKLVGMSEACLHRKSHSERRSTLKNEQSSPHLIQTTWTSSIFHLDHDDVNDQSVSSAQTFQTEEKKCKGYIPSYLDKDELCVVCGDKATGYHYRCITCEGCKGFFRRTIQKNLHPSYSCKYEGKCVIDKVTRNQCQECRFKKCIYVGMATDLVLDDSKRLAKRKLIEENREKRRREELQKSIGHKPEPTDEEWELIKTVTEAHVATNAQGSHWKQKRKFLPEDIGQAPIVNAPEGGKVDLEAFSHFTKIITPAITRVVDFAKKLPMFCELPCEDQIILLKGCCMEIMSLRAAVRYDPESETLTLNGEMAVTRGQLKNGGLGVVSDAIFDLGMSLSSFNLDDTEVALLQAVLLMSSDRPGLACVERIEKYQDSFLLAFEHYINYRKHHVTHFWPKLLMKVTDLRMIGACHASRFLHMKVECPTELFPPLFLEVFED
Chain of human Thyroid hormone Receptor alpha (TRa), THRA (gene 7067) (P10827 whole entry, looked up, the tested form may be a part): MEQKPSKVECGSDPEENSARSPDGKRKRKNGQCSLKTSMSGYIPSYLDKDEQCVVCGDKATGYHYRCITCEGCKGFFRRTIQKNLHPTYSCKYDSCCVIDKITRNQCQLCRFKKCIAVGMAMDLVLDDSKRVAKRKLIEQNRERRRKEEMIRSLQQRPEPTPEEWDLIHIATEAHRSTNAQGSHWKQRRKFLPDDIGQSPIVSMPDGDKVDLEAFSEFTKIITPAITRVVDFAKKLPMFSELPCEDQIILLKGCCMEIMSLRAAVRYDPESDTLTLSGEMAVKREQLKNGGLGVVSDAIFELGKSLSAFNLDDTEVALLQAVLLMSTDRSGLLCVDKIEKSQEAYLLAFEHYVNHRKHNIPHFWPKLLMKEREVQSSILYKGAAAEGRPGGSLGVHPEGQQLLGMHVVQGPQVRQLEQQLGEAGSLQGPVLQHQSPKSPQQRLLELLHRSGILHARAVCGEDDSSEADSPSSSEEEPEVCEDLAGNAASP
Chain of frog Thyroid hormone Receptor alpha (TRa), thra-a (gene 397942) (P15204 whole entry, looked up, the tested form may be a part): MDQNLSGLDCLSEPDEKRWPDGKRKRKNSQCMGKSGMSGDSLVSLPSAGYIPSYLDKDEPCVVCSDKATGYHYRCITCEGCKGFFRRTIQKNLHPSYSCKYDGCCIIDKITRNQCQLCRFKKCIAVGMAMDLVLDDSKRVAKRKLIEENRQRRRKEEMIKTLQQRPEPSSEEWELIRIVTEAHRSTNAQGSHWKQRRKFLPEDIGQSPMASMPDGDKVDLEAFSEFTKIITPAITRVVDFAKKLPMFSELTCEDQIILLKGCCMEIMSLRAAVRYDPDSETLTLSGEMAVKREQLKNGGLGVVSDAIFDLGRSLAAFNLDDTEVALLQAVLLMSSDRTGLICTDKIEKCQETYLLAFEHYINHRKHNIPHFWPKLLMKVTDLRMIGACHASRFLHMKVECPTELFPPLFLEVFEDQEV
Chain of zebrafish Thyroid Hormone Receptor beta (TRb), thrb (gene 30607) (Q9PVE4 whole entry, looked up, the tested form may be a part): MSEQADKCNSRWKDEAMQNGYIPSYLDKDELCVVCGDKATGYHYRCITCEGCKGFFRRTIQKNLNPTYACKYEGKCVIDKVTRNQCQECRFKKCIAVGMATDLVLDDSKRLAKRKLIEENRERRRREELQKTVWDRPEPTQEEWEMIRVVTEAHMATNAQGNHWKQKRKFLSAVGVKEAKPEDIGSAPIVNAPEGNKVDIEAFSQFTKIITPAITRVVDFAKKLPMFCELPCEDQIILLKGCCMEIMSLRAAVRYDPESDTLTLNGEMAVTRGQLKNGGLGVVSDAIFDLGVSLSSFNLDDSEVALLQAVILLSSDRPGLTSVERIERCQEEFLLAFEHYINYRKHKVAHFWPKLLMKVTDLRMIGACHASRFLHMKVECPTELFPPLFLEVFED
Chain of zebrafish Thyroid Hormone Receptor alpha (TRa), thraa (gene 30670) (Q98867 whole entry, looked up, the tested form may be a part): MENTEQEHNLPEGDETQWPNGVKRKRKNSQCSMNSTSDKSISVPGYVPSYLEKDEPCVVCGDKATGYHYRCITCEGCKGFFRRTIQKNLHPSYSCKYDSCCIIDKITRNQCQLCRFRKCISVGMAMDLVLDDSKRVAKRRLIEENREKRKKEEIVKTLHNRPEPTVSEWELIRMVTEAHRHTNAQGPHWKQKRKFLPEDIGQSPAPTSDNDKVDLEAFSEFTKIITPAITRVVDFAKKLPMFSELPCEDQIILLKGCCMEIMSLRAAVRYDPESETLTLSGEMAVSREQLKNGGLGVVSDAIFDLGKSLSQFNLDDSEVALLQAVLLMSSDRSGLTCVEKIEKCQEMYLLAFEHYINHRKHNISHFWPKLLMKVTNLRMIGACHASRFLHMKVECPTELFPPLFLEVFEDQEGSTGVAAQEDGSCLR

SMILES: O=C(Nc1ccccc1)Nc1ccnc(Cl)c1
- AC50 [1]: 50 µM (active)
- AC50 [2]: 40.1 µM (active)

SMILES: CN(C)C(=S)SSC(=S)N(C)C
- outcome [1]: inactive
- outcome [2]: inactive

SMILES: C=CCC1=C(C)C(OC(=O)C2C(C=C(C)C)C2(C)C)CC1=O (stereo not given)
- AC50 [1]: 34 µM (active) and 50 µM (active)
- outcome [1]: inactive
- AC50 [2]: 1.04 µM (active) and 50 µM (active)
- outcome [2]: inactive

SMILES: CON(C)C(=O)Nc1ccc(Cl)c(Cl)c1
- outcome [3]: inactive
- outcome [4]: inactive
- outcome [5]: inactive
- outcome [6]: inactive
- outcome [7]: inactive
- outcome [1]: inactive
- outcome [2]: inactive

SMILES: CCOc1cc(Oc2ccc(C(F)(F)F)cc2Cl)ccc1[N+](=O)[O-]
- AC50 [1]: 22.1 µM (active)

SMILES: CC(C)(C)c1ccc(CSc2cnn(C(C)(C)C)c(=O)c2Cl)cc1
- outcome [8]: inactive
- outcome [3]: inactive
- AC50 [4]: 0.0534 µM (active)
- outcome [9]: inactive
- outcome [10]: inactive
- AC50 [6]: 0.0151 µM (active)
- outcome [1]: inactive
- outcome [2]: inactive

SMILES: CCCC1COC(Cn2cncn2)(c2ccc(Cl)cc2Cl)O1 (stereo not given)
- outcome [3]: inactive
- outcome [4]: inactive
- outcome [9]: inactive
- outcome [5]: inactive
- outcome [7]: inactive
- outcome [1]: inactive
- outcome [2]: inactive

SMILES: CCCCOC(=O)c1ccccc1C(=O)OCCCC
- outcome [3]: inactive
- outcome [4]: inactive
- outcome [10]: inactive
- outcome [5]: inactive
- outcome [6]: inactive
- outcome [7]: inactive
- outcome [1]: inactive
- outcome [2]: inactive
- outcome [11]: inactive
- outcome [12]: inactive
- outcome [13]: inactive
- outcome [14]: inactive
- outcome [15]: inactive
- outcome [16]: inactive
- outcome [17]: inactive
- outcome [18]: inactive
- outcome [19]: inactive

SMILES: Cc1ccc(-c2c(Cl)nc(C#N)n2S(=O)(=O)N(C)C)cc1
- outcome [1]: inactive
- outcome [2]: inactive
